An excerpt weighted towards active compounds, which were near 4.7% of everything screened.
EBI2 block: EBI2 receptor antagonists, beta-arrestin recruitment, primary screen, cell-based, luminescence, 7a,25-OHC stimulation, uHTS. 7a,25-OHC stimulated. hit rate 0.81% among 360,000. inhibition, % at 5 µM. G-protein coupled receptor 183 (Homo sapiens), P32249; in the data active means inhibition above about 38%;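 further: enzyme fragment complementation signal reports receptor beta-arrestin coupling in cells; 0% = agonist plus DMSO wells and 100% = wells without agonist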
Target sequence (P32249 whole entry, looked up, the tested form may be a part): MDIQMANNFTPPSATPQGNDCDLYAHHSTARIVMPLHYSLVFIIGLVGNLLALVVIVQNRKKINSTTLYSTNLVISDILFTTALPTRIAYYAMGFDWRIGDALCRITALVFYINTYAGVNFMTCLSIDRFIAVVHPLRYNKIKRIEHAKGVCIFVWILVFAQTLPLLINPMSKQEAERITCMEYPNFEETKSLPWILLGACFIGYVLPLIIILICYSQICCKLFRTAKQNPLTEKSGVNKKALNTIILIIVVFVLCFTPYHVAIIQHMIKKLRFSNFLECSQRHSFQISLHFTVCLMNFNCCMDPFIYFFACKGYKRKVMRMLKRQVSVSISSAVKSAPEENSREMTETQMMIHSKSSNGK
PfHsp90 yeast 2: growth inhibition of PfHsp90-expressing yeast, primary screen, antimalarial PfHsp90 inhibitor project, S. cerevisiae, BacTiter-Glo luminescence, single point, set 2 | hit rate 0.32% among 310,000 | inhibition, % at 9.4 µM | BacTiter-Glo ATP, 48 h; yeast lacking PDR1 and PDR3 efflux regulators;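 active means every replicate shows inhibition above about 80%, whatever the replicate mean, limit read from the data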;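 further: 0% = DMSO neutral controls and 100% = 20 µM radicicol positive controls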
tim10-1 inh: growth inhibitors of tim10-1 mutant yeast, primary screen, luminescence, uHTS; hit rate 2.2% among 330,000; AID 463190, 2010; S. cerevisiae tim10-1 ts strain growth, BacTiter-Glo, 24 h; inhibition, % at 20 µM;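 active means inhibition of at least 40%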;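 further: mutant grown at 25 °C; 0% = DMSO wells with yeast and 100% = wells holding no yeast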
tim23-1 inh: growth inhibitors of tim23-1 mutant yeast, primary screen, luminescence, uHTS; S. cerevisiae tim23-1 growth, BacTiter-Glo luminescence, 24 h; inhibition, % at 20 µM; hit rate 1.3% among 330,000; AID 463212, 2010;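 active means growth inhibition of the mutant yeast at or above 50%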;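 further: temperature-sensitive mutant grown at 25 °C; plate controls were DMSO-treated mutant yeast for no effect and medium wells lacking yeast for full effect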
TIM10 inh: growth inhibitors of isogenic TIM10 control yeast, primary screen, counter-screen for tim10-1 yeast inhibitor project, luminescence, uHTS | S. cerevisiae TIM10 strain growth, BacTiter-Glo luminescence, 24 h | inhibition, % at 10 µM | AID 463195, 2010 | hit rate 1.4% among 330,000;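 active means inhibition of 40% or more at the single tested concentration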;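 further: wild-type TIM10 isogenic control strain grown at permissive 25 °C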
SKKanGAS inh: S. pyogenes SKKanGAS growth inhibitors in kanamycin, primary screen, streptokinase expression inhibitor project, SKKanGAS strain, BacTiter-Glo luminescence | hit rate 1.3% among 300,000 | AID 1662, 2009 | inhibition, % at 7.5 µM | 6 h;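 active means mean replicate score, as percent of positive control median, at least 50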;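 further: strain carries kanamycin resistance gene driven by streptokinase promoter and grows in 40 µg/ml kanamycin; loss of luminescence reflects streptokinase promoter inhibition or plain growth inhibition; 0% = median of DMSO wells and 100% = positive control at its reference dose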
EBI2 conf: EBI2 antagonist hit retest, beta-arrestin, confirmation, cell-based, single concentration, luminescence, 7a,25-OHC stimulation | shares compounds with EBI2 block | hit rate 29% among 2,400 | inhibition, % at 5 µM | 7a,25-OHC antagonism;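 active means inhibition of at least 50%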
EBI2 ag: EBI2 agonist activity of antagonist hits, confirmation, counter-screen for EBI2 antagonist project, cell-based, single concentration, agonist mode, luminescence | shares compounds with EBI2 block | EBI2-expressing cells, 60 min; 0% vehicle, 100% 7α,25-dihydroxycholesterol control | activation, % at 5 µM | AID 652000, 2013 | 2,400 tested, under 10 active;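 active means activation of at least 50%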
bGal counter: E. coli beta-galactosidase enzyme inhibition, confirmation, counter-screen for EBI2 antagonist project, biochemical, luminescence, single concentration; shares compounds with EBI2 block; hit rate 1% among 2,400; purified beta-galactosidase, luminescent Galacton Star, 15 min; inhibition, % at 5 µM;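 active means replicate-average signal at least 3 plate SD below neutral wells, shown as high inhibition, flagging enzyme-inhibiting false positives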;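 further: 0% = DMSO wells with enzyme and 100% = wells lacking enzyme; higher means stronger loss of beta-gal luminescence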
Active calls of the source: *; · = not tested or not shown.

SMILES	EBI2 block	PfHsp90 yeast 2	tim10-1 inh	tim23-1 inh	TIM10 inh	SKKanGAS inh	EBI2 conf	EBI2 ag	bGal counter
CN[C@H]1C[C@H]2c3[nH]c4ccc(-c5cccc(C)c5)cc4c3CCN2C[C@H]1[C@H](C)O	9	·	·	·	·	·	·	·	·
CCOC(=O)CC1(C)NC(C(=O)O)C(C)(C)S1 (stereo not drawn)	-5	3	·	·	·	·	·	·	·
COc1ccc(-c2nc(N)nc(C)c2-c2ccc(Cl)cc2)c(O)c1	80*	-30	18	35	-1	6	62*	1	2
C=CCn1c(C)c(C(C)=O)c(N2CCN(C(c3ccccc3)c3ccccc3)CC2)nc1=S	54*	-56	16	30	21	21	24	1	3
Cc1ccccc1Nc1nnc(SCC(=O)c2c(N)n(C3CC3)c(=O)[nH]c2=O)s1	2	25	4	8	-4	·	·	·	·
Cc1ccccc1CS(=O)(=O)Cc1ccc(C(=O)NCCc2ccccc2)o1	37*	10	31	13	2	-5	28	0	2
O=C(/C=C/[C@H]1O[C@@H](n2ccc(=O)[nH]c2=O)[C@H](O)[C@@H]1O)NCCN1CCOCC1	-3	·	·	·	·	·	·	·	·
CCOc1ccc(OCc2ccc(C(=O)N/N=C(\C)c3ccccn3)cc2)cc1	74*	6	·	·	·	92*	65*	-1	-6
CC1CCN(S(=O)(=O)c2ccc(N/N=C(/C#N)C(N)=O)cc2)CC1	-8	-24	0	6	-51	-22	·	·	·
O=C(Nc1ccc2ccccc2c1)c1ccc(NS(=O)(=O)c2ccc(Br)s2)cc1	44*	-34	-6	4	-9	96*	15	1	3
CC12CCC3c4ccc(O)cc4CCC3C1CCC2=O (stereo not drawn)	14	-14	-4	-2	-48	·	·	·	·
Cn1c(C(=O)N2CCN(c3ccccc3)CC2)cc2cc(Cl)ccc21	44*	-7	10	35	17	5	38	0	-4
Cc1ccc(C2=CC(=O)C[C@H](c3ccc(F)cc3)C2)cc1	70*	-28	-1	44	-1	·	36	2	6
Cc1ccc(N(C(=O)c2cnccn2)C(C(=O)NC2CCCCC2)c2ccc(O)cc2)cc1 (stereo not drawn)	1	-19	17	4	-4	9	·	·	·
C[C@H]1C=C(C(=O)NCc2ccccc2)O[C@@H](OCc2ccc(CO)cc2)C1	5	-24	13	23	7	-6	·	·	·
CCOC(=O)N1CCN(C(=O)/C=C/c2ccc([N+](=O)[O-])cc2)CC1	80*	·	12	6	-3	-24	58*	0	7
CC1(c2nnc(-c3ccc(F)cc3)o2)CC(c2c(Cl)cccc2Cl)=NO1 (stereo not drawn)	50*	·	-9	10	-13	-8	49	0	4
O=C(CSc1nnc(SCc2ccc(Cl)cc2)s1)N/N=C/c1ccc(Cl)cc1Cl	52*	-11	-37	-28	-21	10	10	1	3
COc1ccc(CC(=O)Nc2cccnc2)cc1	5	-11	-1	12	-3	-3	·	·	·
CN(C)C(CNC(=O)C1CCN(C(=O)/C=C/c2ccccc2)CC1)c1ccccc1 (stereo not drawn)	72*	-10	9	9	7	-3	42	1	3
CCOc1cc(/C=N/NC(=O)c2ccc(CN3CCOCC3)cc2)ccc1OCc1ccccc1	55*	23	2	13	13	6	60*	-1	-20
Cc1c(C(=O)N2CCC(N3CCSCC3)CC2)oc2c(F)cccc12	47*	-1	33	9	-19	2	12	-1	-12
COc1ccc2ncc(S(=O)(=O)c3ccccc3)c(N3CCC4(CC3)OCCO4)c2c1	2	17	-31	-10	-31	-1	·	·	·
CCCC(=O)c1ccc(N2CCN(C(=O)c3ccc(Br)cc3)CC2)c(F)c1	71*	32	0	4	3	2	29	3	8
CCCSc1ccc(-c2nn(-c3ccccc3)cc2/C=C(/C#N)C(=O)N2CCOCC2)cc1	50*	14	11	28	17	9	32	1	0
SMILES	EBI2 block	PfHsp90 yeast 2	tim10-1 inh	tim23-1 inh	TIM10 inh	SKKanGAS inh	EBI2 conf	EBI2 ag	bGal counter
O=C([C@@H]1CCCN1C1=NS(=O)(=O)c2ccccc21)N1CCN(c2ccccc2)CC1	-10	·	·	·	·	·	·	·	·
COC(=O)c1cc(=O)n(CCc2ccc(OC)cc2)c(=Nc2ccc(F)c(Cl)c2)s1	66*	3	9	1	9	-6	41	-1	7
CCOc1ccccc1-c1nnc(CS(=O)(=O)c2ccccc2)o1	4	-3	27	23	-3	-14	·	·	·
COc1ccc(-c2ccccc2NC(=O)C2CCCN(Cc3ccc(C)o3)C2)cc1 (stereo not drawn)	4	11	16	9	-1	-1	·	·	·
Cc1ccc(CNC(=O)C2CCN(S(=O)(=O)c3ccc4c(c3)CC(C)N4C(=O)C3CC3)CC2)cc1 (stereo not drawn)	79*	-43	27	22	34	8	45	1	3
COc1ccc2nc(NC(=O)Nc3ccccc3)sc2c1	5	-4	-7	-2	0	-16	·	·	·
CCn1c(SCc2ccc(Cl)cc2)nc2nc3c(cc2c1=O)CCCC3	14	-9	12	27	16	25	·	·	·
COc1ccc(-c2nc(N)ncc2Oc2ccccc2Br)c(O)c1	62*	-18	23	13	0	-10	23	0	4
CCn1cc(/C=C(\NC(=O)c2ccc(OC)c(OC)c2)C(=O)NCCCN2CCOCC2)c2ccccc21	-6	4	-7	-2	4	-1	·	·	·
COc1ccc(CCC(=O)N2CCN(C3CCCCC3)CC2)cc1	45*	-10	4	3	-16	0	15	-1	-8
Cn1cnnc1SCc1ccc(C(=O)N/N=C(/CCC(=O)O)c2ccc(C(C)(C)C)cc2)cc1	-7	-9	·	·	·	·	·	·	·
CCCOc1ccc(/C=C/C(=O)N2CCN(c3ccccn3)CC2)cc1	46*	-47	32	41	13	1	40	1	-1

Source: PubChem (several laboratories)
